Assay results taken from the supplement of paper PMC11732987, “Enantioselective OTUD7B fragment discovery through chemoproteomics screening and high-throughput optimisation” (Communications Chemistry, 2025).

Tests used:
Test in all cases: log2 ratio of Biotin-Ahx-Ub-VS probe labelling (compound/DMSO); higher = less target engagement, active = hit call of the paper (q ≤ 0.05, log2 ratio ≤ -1)
Details in all cases: treatment time: 3 h
[1] = compound: CCC1N(CCc2sccc12)C(=O)CCl
Procedure, shortened: (§1)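 DUBs in HEK293T lysate were labelled with Biotin-Ahx-Ub-VS (0.5 µM final, 1 h) after a 3 h treatment with compound at 50 or 200 µM or with DMSO, done in triplicate on 495 µg of lysate per sample. NeutrAvidin-enriched proteins were digested with LysC and trypsin and run by diaPASEF LC-MS/MS. Median-normalised label-free quantities gave average base-two log ratios of compound to DMSO by unpaired t-test, restricted to proteins with at least 2 unique peptides.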

[2] = compound: CN1c2ccccc2C(CS1(=O)=O)NC(=O)CCl
Procedure, shortened: as §1

[3] = compound: Cl.ClCC(=O)N1CCc2ncncc2C1
Procedure, shortened: as §1

[4] = compound: Cl.Cn1ncc2C(CCCc12)NC(=O)CCl
Procedure, shortened: as §1

[5] = compound: ClCC(=O)NC1CCOc2ccccc12
Procedure, shortened: as §1

[6] = compound: ClCC(=O)NC1CCCc2ccccc12
Procedure, shortened: (§2)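 Spectronaut label-free, global-median-normalised protein quantities underlie these values, which are average ratios of compound to vehicle from an unpaired t-test. They are reported as log2 and include only proteins identified by two or more unique peptides. Samples of HEK293T lysate (495 µg) were treated in triplicate with a compound concentration series or vehicle for 3 h, then labelled with Biotin-Ahx-Ub-VS at 0.5 µM final for 1 h before NeutrAvidin enrichment, LysC and trypsin digestion, and diaPASEF LC-MS/MS.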

[7] = compound: ClCC(=O)N[C@@H]1CCCc2ccccc12
Procedure, shortened: as §2

[8] = compound: ClCC(=O)N[C@H]1CCCc2ccccc12
Procedure, shortened: as §2

[9] = compound: CCC1N(CCc2cc(OC)c(Cl)cc12)C(=O)CCl
Procedure, shortened: as §1

[10] = compound: CCCC1N(CCc2cc(OC)c(OC)cc12)C(=O)CCl
Procedure, shortened: as §1

[11] = compound: CN(Cc1cccc(Br)c1)C(=O)CCl
Procedure, shortened: as §1

[12] = compound: CN(Cc1cccc(OCc2ccccc2C)c1)C(=O)CCl
Procedure, shortened: as §1

[13] = compound: CN(Cc1ccccc1)C(=O)CCl
Procedure, shortened: as §1

[14] = compound: COc1ccc(CN(C)C(=O)CCl)cc1
Procedure, shortened: as §1

[15] = compound: COc1cccc(CN(CCCc2ccccc2)C(=O)CCl)c1
Procedure, shortened: as §1

[16] = compound: ClCC(=O)N1CCc2cc(Cl)c(Cl)cc2C1
Procedure, shortened: as §1

[17] = compound: ClCC(=O)N1CCc2nc(ncc2C1)-c1ccccc1
Procedure, shortened: as §1

[18] = compound: ClCC(=O)N1CCc2nocc2C1
Procedure, shortened: as §1

[19] = compound: ClCC(=O)N1CCc2scc(Br)c2C1
Procedure, shortened: as §1

[20] = compound: ClCC(=O)NC(C1CCCC1)c1cccs1
Procedure, shortened: as §1

Measured: log2 ratio of Biotin-Ahx-Ub-VS probe labelling

UCHL3 (UniProt P15374)
Sequence of UniProt P15374 (P15374 whole entry): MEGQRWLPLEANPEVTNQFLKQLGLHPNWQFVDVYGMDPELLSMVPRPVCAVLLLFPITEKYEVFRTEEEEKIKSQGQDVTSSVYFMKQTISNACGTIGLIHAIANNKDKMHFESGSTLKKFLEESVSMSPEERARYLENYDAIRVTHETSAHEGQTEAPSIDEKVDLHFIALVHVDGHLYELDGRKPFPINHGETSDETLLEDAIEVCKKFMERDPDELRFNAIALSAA
active: [19]; compound concentration: 50uM -1.73 | [19]; compound concentration: 200uM -4.16
inactive: [1]; compound concentration: 50uM -0.196 | [1]; compound concentration: 200uM -0.314 | [2]; compound concentration: 50uM -0.297 | [2]; compound concentration: 200uM -0.153 | [3]; compound concentration: 50uM -0.183 | [3]; compound concentration: 200uM -0.417 | [4]; compound concentration: 50uM -0.099 | [4]; compound concentration: 200uM 0.0584 | [5]; compound concentration: 50uM -0.019 | [5]; compound concentration: 200uM -0.018 | [6]; compound concentration: 0.78uM -0.0289 | [6]; compound concentration: 1.56uM 0.0129 | [6]; compound concentration: 3.13uM -0.0693 | [6]; compound concentration: 6.25uM 0.048 | [6]; compound concentration: 12.5uM 0.0678 | [6]; compound concentration: 25uM -0.149 | [6]; compound concentration: 50uM 0.0701 | [6]; compound concentration: 100uM 0.149 | [6]; compound concentration: 200uM -0.0196 | [7]; compound concentration: 0.78uM -0.0917 | [7]; compound concentration: 1.56uM -0.101 | [7]; compound concentration: 3.13uM 0.0215 | [7]; compound concentration: 6.25uM 0.0584 | [7]; compound concentration: 12.5uM -0.0931 | [7]; compound concentration: 25uM -0.0862 | [7]; compound concentration: 50uM -0.186 | [7]; compound concentration: 100uM -0.142 | [7]; compound concentration: 200uM -0.0506 | [8]; compound concentration: 0.78uM -0.0451 | [8]; compound concentration: 1.56uM -0.0987 | [8]; compound concentration: 3.13uM 0.048 | [8]; compound concentration: 6.25uM 0.105 | [8]; compound concentration: 12.5uM -0.0766 | [8]; compound concentration: 25uM -0.0628 | [8]; compound concentration: 50uM -0.0352 | [8]; compound concentration: 100uM -0.00864 | [8]; compound concentration: 200uM -0.0634 | [9]; compound concentration: 50uM 0.093 | [9]; compound concentration: 200uM -0.266 | [10]; compound concentration: 50uM -0.509 | [10]; compound concentration: 200uM -0.431 | [11]; compound concentration: 50uM -0.149 | [11]; compound concentration: 200uM -0.181 | [12]; compound concentration: 50uM -0.479 | [12]; compound concentration: 200uM -0.262 | [13]; compound concentration: 50uM -0.409 | [13]; compound concentration: 200uM -0.314 | [14]; compound concentration: 50uM -0.297 | [14]; compound concentration: 200uM -0.108 | [15]; compound concentration: 50uM -0.15 | [15]; compound concentration: 200uM -0.296 | [16]; compound concentration: 50uM -0.0194 | [16]; compound concentration: 200uM -0.59 | [17]; compound concentration: 50uM -0.0966 | [17]; compound concentration: 200uM -0.705 | [18]; compound concentration: 50uM -0.331 | [18]; compound concentration: 200uM -0.399 | [20]; compound concentration: 50uM -0.0539 | [20]; compound concentration: 200uM -0.088
